Test results: PubChem BioAssay AID1159580 (chemical genetic matrix, 2015)
“And” between values parts separate entries of the source, which are not always exact repeats. Equal values may be shown once. About 2,000 (36%) of roughly 5,500 compounds were called active. Another 18% or so got no clear call; they are omitted. Rule as the data show it: active = normalized growth mostly below about 0.91 (no sharp cut-off); inconclusive = no clear call, values can overlap the other calls; inactive = mostly above about 0.92. Some of the results follow.

Assay: chemical genetic growth profiling, strain panel (AID 1159580);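 also: tested at 20 µM; growth read once vehicle control cultures reached saturation at 30 °C; 1 = growth at the plate median or of vehicle wells; lower values mean less growth of the strain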
Settings: S. cerevisiae deletion strains, growth OD

Measured: normalized growth

Nc1nc(/C(=C/CC(=O)O)C(=O)N[C@@H]2C(=O)N3C(C(=O)O)=CCS[C@H]23)cs1
inactive: locus YAL013W, strain DEP1, hits give low values 0.991 | locus YAL021C, strain ccr4, hits give low values 1.01 | locus YAL026C, strain drs2, hits give low values 1.01 | locus YAL030W, strain snc1, hits give low values 1.02 | locus YBL061C, strain skt5, hits give low values 1 | locus YBR009C, strain hhf1, hits give low values 1.02 | locus YBR021W, strain FUR4, hits give low values 0.982 | locus YBR023C, strain chs3, hits give low values 1.01 | locus YBR171W, strain sec66, hits give low values 1.04 | locus YBR229C, strain ROT2, hits give low values 0.971 | locus YBR231C, strain swc5, hits give low values 1.01 | locus YBR279W, strain paf1, hits give low values 1 | locus YCL011C, strain gbp2, hits give low values 1 | locus YCL016C, strain dcc1, hits give low values 0.99 | locus YCL029C, strain bik1, hits give low values 0.988 | locus YCL061C, strain MRC1, hits give low values 1.01 | locus YCL069W, strain vba3, hits give low values 1 | locus YCR088W, strain abp1, hits give low values 1.01 | locus YDL005C, strain med2, hits give low values 1.01 | locus YDL035C, strain GPR1, hits give low values 1.01 | locus YDL040C, strain nat1, hits give low values 0.997 | locus YDL074C, strain BRE1, hits give low values 1.02 | locus YDL101C, strain DUN1, hits give low values 0.989 | locus YDL134C, strain PPH21, hits give low values 0.988 | locus YDL185W, strain tfp1, hits give low values 0.99 | locus YDL192W, strain arf1, hits give low values 0.983 | locus YDR001C, strain nth1, hits give low values 1.02 | locus YDR069C, strain doa4, hits give low values 1.01 | locus YDR101C, strain arx1, hits give low values 0.99 | locus YDR137W, strain rgp1, hits give low values 1.01 | locus YDR150W, strain NUM1, hits give low values 0.998 | locus YDR159W, strain sac3, hits give low values 1.02 | locus YDR162C, strain NBP2, hits give low values 1 | locus YDR195W, strain ref2 1.01 | locus YDR297W, strain sur2, hits give low values 1.01 | locus YDR318W, strain mcm21, hits give low values 0.996 | locus YDR334W, strain swr1, hits give low values 0.993 | locus YDR335W, strain msn5, hits give low values 1.01 | locus YDR388W, hits give low values 0.992 | locus YDR392W, strain spt3, hits give low values 1.01 | locus YDR502C, strain sam2, hits give low values 0.992 | locus YEL003W, strain gim4, hits give low values 1.01 | locus YEL037C, strain rad23, hits give low values 1 | locus YEL061C, strain CIN8 (second series), hits give low values 1 | locus YEL061C, strain CIN8, hits give low values 0.995 | locus YER015W, strain faa2, hits give low values 1 | locus YER016W, strain bim1, hits give low values 0.998 | locus YER110C, hits give low values 0.978 | locus YER111C, strain swi4, hits give low values 1.01 | locus YER155C, strain BEM2 (second series), hits give low values 1.03 | locus YER155C, strain BEM2, hits give low values 1.04 | locus YER167W, strain BCK2, hits give low values 0.985 | locus YFR010W, strain ubp6, hits give low values 1 | locus YGL078C, strain dbp3, hits give low values 0.995 | locus YGL086W, strain mad1, hits give low values 0.991 | locus YGL167C, strain pmr1, hits give low values 1 | locus YGL173C, strain kem1, hits give low values 1.02 | locus YGL227W, strain vid30, hits give low values 1.01 | locus YGL240W, strain doc1, hits give low values 1.01 | locus YGL248W, strain PDE1, hits give low values 0.978 | locus YGL253W, strain hxk2, hits give low values 1 | locus YGR078C, strain PAC10, hits give low values 1.03 | locus YGR135W, strain pre9, hits give low values 0.991 | locus YGR229C, strain SMI1, hits give low values 0.935 | locus YGR252W, strain gcn5, hits give low values 1.04 | locus YHR013C, strain ard1, hits give low values 0.997 | locus YHR027C, strain rpn1, hits give low values 1.01 | locus YHR030C, strain SLT2, hits give low values 0.99 and 0.989 | locus YHR079C, strain IRE1 (second series), hits give low values 0.998 | locus YHR079C, strain IRE1, hits give low values 0.974 | locus YHR094C, strain hxt1, hits give low values 0.99 | locus YHR129C, strain ARP1, hits give low values 0.989 | locus YHR142W, strain chs7, hits give low values 1.02 | locus YHR200W, strain rpn10, hits give low values 0.992 | locus YIL066C, strain RNR3, hits give low values 0.993 | locus YIL073C, strain SPO22, hits give low values 1.03 | locus YIL125W, strain kgd1, hits give low values 0.994 | locus YIR030C, strain dcg1, hits give low values 0.987 | locus YJL092W, strain hpr5, hits give low values 1 | locus YJL095W, strain BCK1 (second series), hits give low values 1.01 | locus YJL095W, strain BCK1, hits give low values 0.997 and 1.01 | locus YJL115W, strain asf1, hits give low values 1.03 | locus YJL129C, strain trk1, hits give low values 1.01 | locus YJL134W, strain LCB3, hits give low values 0.993 | locus YJL154C, strain vps35, hits give low values 1.01 | locus YJL164C, strain tpk1, hits give low values 0.988 | locus YJL166W, strain qcr8, hits give low values 1.02 | locus YJL168C, strain set2, hits give low values 0.99 | locus YJL187C, strain SWE1 (second series), hits give low values 0.989 | locus YJL187C, strain SWE1, hits give low values 1.01 | locus YJR043C, strain POL32, hits give low values 0.981 | locus YJR066W, strain TOR1, hits give low values 0.949
